# Experimental data taken from PubChem BioAssay (Tox21).
# Several values for one entry are separate records, joined by “and”; a condition that tells them apart may be missing. Equal values may be shown once. Results filed as inconclusive are left out. A call without a number means that no potency is given here. Where a structure was tested more than once in an assay, its records may differ in their call. Activity calls are given as the source filed them. Unless noted, calls come from the whole dose curve; as a rule, active = well fitted curve in the direction sought with a large enough effect in the repeat runs; inconclusive = weak or mixed curves; inactive = no such curve, though single readings can be large; an effect the other way counts as inactive or inconclusive.
# Columns and labels:
# [1] = target: Estrogen receptor (Homo sapiens) (UniProt P03372); test: qHTS assay to identify small molecule antagonists of the estrogen receptor alpha (ER-alpha) signaling pathway using the BG1 cell line in the presence of 0.1 nM 17-beta-estradiol (AID 1259244); note: nearly all actives have a fitted effect of over 50% in size
# In short: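 VM7Luc4E2; 4xERE-luciferase; 0.1 nM E2 final; 22 h co-incubation, 37C; ONE-Glo luminescence after 30 min at room temperature.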
# [2] = qHTS assay to identify small molecule HDAC inhibitors (AID 1259364);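 note: wild-type HCT-116 cells with endogenous class I/II HDAC activity; top concentration of the series differs between compounds; nearly all actives have a fitted effect of over 45% in size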
# In short: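 Relative class I and II HDAC activity is taken from the luminogenic signal in HCT-116 cells, with compound exposure 2 hr and reagent development 30 min at room temperature.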
# [3] = qHTS assay to identify small molecule HDAC inhibitors - cell viability counter screen (AID 1259365); note: series mostly up to about 92 µM; nearly all actives have a fitted effect of over 50% in size
# In short: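 Cytotoxicity was gauged in wild-type HCT-116 cells after a brief 2hr treatment with DMSO-dissolved compounds at 37C and 5% CO2, using CellTiter-Glo luminescence developed for 30min at room temperature.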
# [4] = qHTS assay to identify small molecule agonists of the sonic hedgehog signaling (Shh) pathway - cell viability counter screen (AID 1259366); note: nearly all actives have a fitted effect of over 50% in size
# In short: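 Stable Gli1-Luc NIH/3T3 clone, 2,000 cells/well. Compound exposure 24hr at 37C. Read-out: CellTiter-Fluor fluorescence.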
# [5] = qHTS assay to identify small molecule antagonists of the sonic hedgehog signaling (Shh) pathway - cell viability counter screen (AID 1259367); note: nearly all actives have a fitted effect of over 55% in size; note: potency is the fitted concentration of half-maximal effect
# In short: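 Seed 3T3 Gli1-Luc cells at 2,000 per well; incubate 4 hr; add compound in DMSO, then conditioned medium; incubate at 37C with 5% CO2; add CellTiter-Fluor after 23 hr; read fluorescence 1 hr later.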
# [6] = target: Estrogen receptor beta (Homo sapiens) (UniProt Q92731); test: qHTS assay to identify small molecule agonists of the estrogen receptor beta (ER-beta) signaling pathway (AID 1259377; active = well fitted activation curve with a large enough effect in the signal ratio in the repeat runs, not every such curve was filed as active; the % refers to the signal ratio)
# In short: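 Measured by fluorescence intensity from a B/G FRET beta-lactamase substrate (2 h, room temperature) in ER-beta-UAS-bla HEK293T cells treated with DMSO-dissolved compounds for 16 hr at 37C and 5% CO2.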
# [7] = target: Estrogen receptor beta (Homo sapiens) (UniProt Q92731); test: qHTS assay to identify small molecule antagonists of the estrogen receptor beta (ER-beta) signaling pathway (AID 1259378; active = well fitted inhibition curve with a large enough effect in the signal ratio in the repeat runs, not every such curve was filed as active; the % refers to the signal ratio)
# In short: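 ER-beta-UAS-bla HEK293T cells in 2% charcoal-stripped FBS medium treated with compound plus 1nM final 17-beta-estradiol for 16 hr at 37C. Beta-lactamase reporter read by FRET substrate fluorescence after 2 hours at room temperature.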
# [8] = qHTS assay to identify small molecule agonists of the androgen receptor (AR) signaling pathway in the presence of an antagonist - cell viability counter screen (AID 1259379); note: nearly all actives have a fitted effect of over 25% in size; note: potency is the fitted concentration of half-maximal effect
# In short: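 A CellTiter-Fluor read-out measured viability of MDA-kb2 reporter cells (MMTV promoter with AR and GR response elements). Treatment: nilutamide 3.0uM final with compounds at 15 concentrations, 16 hr, 37C, 0% CO2.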
# [9] = qHTS assay to identify small molecule agonists of the estrogen receptor beta (ER-beta) signaling pathway - cell viability counter screen (AID 1259380); note: nearly all actives have a fitted effect of over 30% in size; note: potency is the fitted concentration of half-maximal effect
# In short: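 Cells used were ER-beta-UAS-bla HEK293T in medium with 2% charcoal-stripped FBS. They were treated for 16 hr at 37C. Viability came from CellTiter-Glo luminescence.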
# [10] = qHTS assay to identify small molecule antagonists of the estrogen receptor beta (ER-beta) signaling pathway - cell viability counter screen (AID 1259382); note: series mostly up to about 92 µM; nearly all actives have a fitted effect of over 55% in size
# In short: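 Agonist-stimulated (1nM E2) ER-beta-UAS-bla HEK293T cells are incubated with library compounds for 16 hr at 37C. Cell viability is then assessed in the reporter-assay wells by adding CellTiter-Glo and reading luminescence after 30 min.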
# [11] = target: Estrogen receptor (Homo sapiens) (UniProt P03372); test: qHTS assay to identify small molecule agonists of the estrogen receptor alpha (ER-alpha) signaling pathway in the presence of an antagonist (AID 1259383; calls by dose curve; note: top concentration of the series differs between compounds; nearly all actives have a fitted effect of over 15% in size)
# In short: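 Using VM7Luc4E2 cells seeded 24hr before treatment, antagonist ICI-182,780 (10.0nM final) was added, followed by compounds at 15 concentrations. Plates incubated 22hr; ONE-Glo luminescence quantified reporter activity.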
# [12] = qHTS assay to identify small molecule agonists or antagonists of the thyroid stimulating hormone receptor (TSHR) signaling pathway - wild type cell line counter screen (AID 1259384; calls by dose curve)
# In short: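 Wild-type Hek293 cells, 800/well, 18 h at 37C, then compound with Ro20-1724 for 30 min RT. cAMP by HTRF (cAMP-d2/anti-cAMP cryptate), 1 h RT, fluorescence read. 15 concentrations, triplicates.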
# [13] = target: Thyrotropin receptor (Homo sapiens) (UniProt P16473); test: qHTS assay to identify small molecule antagonists of the thyroid stimulating hormone receptor (TSHR) signaling pathway (AID 1259385; calls by dose curve; note: nearly all actives have a fitted effect of over 20% in size)
# In short: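 TSHR-HEK293 cells (800/well) plated 18 h, then compounds with Ro20-1724 and TSH at 1.5 ng/mL final, 30 min at room temperature. cAMP quantified by HTRF (cAMP-d2/anti-cAMP-cryptate, 1 h); 15 concentrations in triplicate.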
# [14] = qHTS assay to identify small molecule agonists of the estrogen receptor alpha (ER-alpha) signaling pathway in the presence of an antagonist - cell viability counter screen (AID 1259386);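 note: cells exposed to compounds for 22 h at 37 °C before the viability read; nearly all actives have a fitted effect of over 30% in size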; note: potency is the fitted concentration of half-maximal effect
# In short: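 ICI-182,780 at 10.0nM final accompanies the compound titration (15 concentrations, 22hr, 37C) on VM7Luc4E2 cells. The CellTiter-Fluor fluorescence readout runs in the same wells as the luciferase assay.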
# [15] = target: Progesterone receptor (Homo sapiens) (UniProt P06401); test: qHTS assay to identify small molecule agonists of the progesterone receptor (PR) signaling pathway (AID 1346784; calls by dose curve; note: nearly all actives have a fitted effect of over 30% in size; note: potency is the fitted concentration of half-maximal effect)
# In short: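 The screen uses PR-UAS-bla HEK 293T cells in charcoal-stripped serum (2%). Compounds are applied for 16 hr at 37C after a 6 hr pre-incubation, and reporter activity is detected with a FRET beta-lactamase substrate after 2 hr at room temperature.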
# [16] = qHTS assay to identify small molecule phospholipidosis (PLD) inducers (AID 1259344; active = well fitted curve in the direction sought with a large enough effect; an effect the other way counts as inactive or inconclusive)
# In short: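 Quantitative HTS in HepG2: compound plus LipidTOX Red dye for 24 h, paraformaldehyde fixation with Hoechst 33342, widefield high-content imaging; amiodarone as positive and DMSO as negative control.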
# [17] = qHTS assay to identify small molecule agonists of the sonic hedgehog signaling (Shh) pathway (AID 1259368; calls by dose curve;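 note: NIH/3T3-derived 3T3Gli1-Luc cells carrying a stable Gli1-driven firefly luciferase reporter; series mostly up to about 92 µM; nearly all actives have a fitted effect of over 15% in size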)
# In short: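 Mouse fibroblast (NIH/3T3) reporter cells with stably integrated Gli1-Luc were treated 24 hr with compound; firefly luciferase luminescence served as the read-out.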
# [18] = qHTS assay to identify small molecule antagonists of the sonic hedgehog signaling (Shh) pathway (AID 1259369; calls by dose curve; note: nearly all actives have a fitted effect of over 45% in size; note: potency is the fitted concentration of half-maximal effect)
# In short: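 Conditioned medium drives Shh signalling in 3T3Gli1-Luc cells; compounds in DMSO co-applied, 24hr at 37 C, then luciferase luminescence.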
# [19] = target: Androgen receptor (Homo sapiens) (UniProt P10275); test: qHTS assay to identify small molecule antagonists of the androgen receptor (AR) signaling pathway using the MDA cell line in the presence of 0.5 nM R1881 (AID 1259243); note: nearly all actives have a fitted effect of over 50% in size
# In short: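 We exposed MDA-kb2 cells to compounds under 0.5 nM R1881 stimulation for 16 hr at 37C and quantified MMTV-driven luciferase by luminescence.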
# [20] = target: Androgen receptor (Homo sapiens) (UniProt P10275); test: qHTS assay to identify small molecule agonists of the androgen receptor (AR) signaling pathway in the presence of an antagonist (AID 1259381; calls by dose curve; note: nearly all actives have a fitted effect of over 15% in size)
# In short: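 Using human MDA-kb2 cells with an MMTV promoter–luciferase construct (AR and GR response elements), agonist activity is scored under 3.0uM nilutamide (final) co-treatment; 16hr incubation, 37C, luminescence readout via ONE-Glo.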
# Chain of Thyrotropin receptor (Homo sapiens) (P16473 whole entry, looked up): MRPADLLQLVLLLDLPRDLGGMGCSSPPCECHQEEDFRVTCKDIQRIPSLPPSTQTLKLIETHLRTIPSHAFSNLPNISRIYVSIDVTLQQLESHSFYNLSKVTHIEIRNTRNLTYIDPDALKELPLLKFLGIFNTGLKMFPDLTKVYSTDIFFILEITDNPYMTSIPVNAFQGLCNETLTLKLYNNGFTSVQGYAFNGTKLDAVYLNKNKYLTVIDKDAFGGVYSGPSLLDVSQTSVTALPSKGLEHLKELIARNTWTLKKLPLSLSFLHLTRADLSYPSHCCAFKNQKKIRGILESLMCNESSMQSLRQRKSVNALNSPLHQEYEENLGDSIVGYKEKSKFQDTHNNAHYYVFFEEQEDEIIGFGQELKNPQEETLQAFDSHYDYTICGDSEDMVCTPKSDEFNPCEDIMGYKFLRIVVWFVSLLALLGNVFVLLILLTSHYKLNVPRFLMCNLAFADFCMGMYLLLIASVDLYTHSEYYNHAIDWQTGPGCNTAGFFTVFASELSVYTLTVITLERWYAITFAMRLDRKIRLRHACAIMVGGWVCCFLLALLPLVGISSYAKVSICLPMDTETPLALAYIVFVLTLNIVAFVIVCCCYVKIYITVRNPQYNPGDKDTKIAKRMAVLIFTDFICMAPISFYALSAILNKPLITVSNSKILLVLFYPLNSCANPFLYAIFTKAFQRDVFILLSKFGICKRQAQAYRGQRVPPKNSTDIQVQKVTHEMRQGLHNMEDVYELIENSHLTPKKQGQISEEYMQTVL
# Chain of Progesterone receptor (Homo sapiens) (P06401 whole entry, looked up): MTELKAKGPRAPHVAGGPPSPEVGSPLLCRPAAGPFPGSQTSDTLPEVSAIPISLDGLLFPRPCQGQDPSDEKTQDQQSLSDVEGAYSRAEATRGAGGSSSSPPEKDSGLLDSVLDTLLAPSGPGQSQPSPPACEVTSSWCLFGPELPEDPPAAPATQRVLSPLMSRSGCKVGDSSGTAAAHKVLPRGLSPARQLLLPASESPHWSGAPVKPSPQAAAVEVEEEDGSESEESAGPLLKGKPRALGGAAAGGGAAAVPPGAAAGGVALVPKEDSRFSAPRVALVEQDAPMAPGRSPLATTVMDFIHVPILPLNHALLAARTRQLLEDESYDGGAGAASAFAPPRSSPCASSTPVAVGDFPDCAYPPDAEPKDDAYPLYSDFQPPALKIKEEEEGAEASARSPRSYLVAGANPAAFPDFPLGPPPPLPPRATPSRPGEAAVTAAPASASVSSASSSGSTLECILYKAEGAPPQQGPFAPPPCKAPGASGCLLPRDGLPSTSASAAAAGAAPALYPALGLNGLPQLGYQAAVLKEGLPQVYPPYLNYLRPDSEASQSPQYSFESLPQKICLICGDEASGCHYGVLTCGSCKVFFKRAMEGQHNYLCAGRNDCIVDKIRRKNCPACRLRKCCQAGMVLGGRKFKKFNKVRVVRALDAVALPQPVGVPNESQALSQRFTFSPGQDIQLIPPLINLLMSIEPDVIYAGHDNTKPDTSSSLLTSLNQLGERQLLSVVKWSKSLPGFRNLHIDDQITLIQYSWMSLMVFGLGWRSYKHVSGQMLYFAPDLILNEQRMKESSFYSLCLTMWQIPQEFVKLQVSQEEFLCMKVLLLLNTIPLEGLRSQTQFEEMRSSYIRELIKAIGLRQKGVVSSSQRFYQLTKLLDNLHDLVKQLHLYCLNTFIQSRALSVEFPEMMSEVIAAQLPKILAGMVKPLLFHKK
# Chain of Androgen receptor (Homo sapiens) (P10275 whole entry, looked up): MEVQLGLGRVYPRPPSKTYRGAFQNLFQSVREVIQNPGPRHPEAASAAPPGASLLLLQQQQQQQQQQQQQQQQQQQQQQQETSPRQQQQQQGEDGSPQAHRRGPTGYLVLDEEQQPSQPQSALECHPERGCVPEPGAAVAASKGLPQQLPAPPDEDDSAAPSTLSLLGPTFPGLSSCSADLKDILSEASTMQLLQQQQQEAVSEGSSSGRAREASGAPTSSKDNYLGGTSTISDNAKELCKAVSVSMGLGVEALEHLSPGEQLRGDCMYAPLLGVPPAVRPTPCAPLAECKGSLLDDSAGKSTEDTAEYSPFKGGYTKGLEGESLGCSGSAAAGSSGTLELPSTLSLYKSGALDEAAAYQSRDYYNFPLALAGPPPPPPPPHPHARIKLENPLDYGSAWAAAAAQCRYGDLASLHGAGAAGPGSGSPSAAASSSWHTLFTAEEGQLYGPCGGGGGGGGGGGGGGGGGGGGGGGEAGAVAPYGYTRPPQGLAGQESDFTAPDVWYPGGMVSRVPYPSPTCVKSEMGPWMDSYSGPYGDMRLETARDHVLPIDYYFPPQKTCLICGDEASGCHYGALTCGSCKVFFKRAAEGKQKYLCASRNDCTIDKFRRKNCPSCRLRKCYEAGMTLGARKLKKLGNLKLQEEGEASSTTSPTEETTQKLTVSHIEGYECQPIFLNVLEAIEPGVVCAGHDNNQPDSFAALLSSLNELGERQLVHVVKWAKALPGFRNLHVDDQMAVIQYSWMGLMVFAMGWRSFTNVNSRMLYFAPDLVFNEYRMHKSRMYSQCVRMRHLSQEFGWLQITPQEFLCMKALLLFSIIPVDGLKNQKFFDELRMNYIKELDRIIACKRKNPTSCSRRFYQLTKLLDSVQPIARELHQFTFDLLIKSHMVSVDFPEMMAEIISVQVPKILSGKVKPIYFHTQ
# Chain of Estrogen receptor (Homo sapiens) (P03372 whole entry, looked up): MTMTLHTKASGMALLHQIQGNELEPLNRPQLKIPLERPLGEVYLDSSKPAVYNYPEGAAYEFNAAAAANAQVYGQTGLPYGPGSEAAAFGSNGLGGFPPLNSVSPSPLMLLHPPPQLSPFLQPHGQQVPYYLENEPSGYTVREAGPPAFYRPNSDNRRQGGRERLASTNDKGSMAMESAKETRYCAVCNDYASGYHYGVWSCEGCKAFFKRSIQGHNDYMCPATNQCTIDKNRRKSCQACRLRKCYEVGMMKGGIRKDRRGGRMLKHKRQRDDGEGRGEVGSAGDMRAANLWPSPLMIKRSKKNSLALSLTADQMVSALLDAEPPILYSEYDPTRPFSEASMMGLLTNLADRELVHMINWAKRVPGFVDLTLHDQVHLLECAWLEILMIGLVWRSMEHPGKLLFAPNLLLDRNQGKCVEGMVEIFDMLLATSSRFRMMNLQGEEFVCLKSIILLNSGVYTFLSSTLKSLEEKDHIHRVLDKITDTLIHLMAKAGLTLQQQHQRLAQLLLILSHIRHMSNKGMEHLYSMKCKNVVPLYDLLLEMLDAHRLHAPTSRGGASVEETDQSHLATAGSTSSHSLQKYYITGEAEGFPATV
# Chain of Estrogen receptor beta (Homo sapiens) (Q92731 whole entry, looked up): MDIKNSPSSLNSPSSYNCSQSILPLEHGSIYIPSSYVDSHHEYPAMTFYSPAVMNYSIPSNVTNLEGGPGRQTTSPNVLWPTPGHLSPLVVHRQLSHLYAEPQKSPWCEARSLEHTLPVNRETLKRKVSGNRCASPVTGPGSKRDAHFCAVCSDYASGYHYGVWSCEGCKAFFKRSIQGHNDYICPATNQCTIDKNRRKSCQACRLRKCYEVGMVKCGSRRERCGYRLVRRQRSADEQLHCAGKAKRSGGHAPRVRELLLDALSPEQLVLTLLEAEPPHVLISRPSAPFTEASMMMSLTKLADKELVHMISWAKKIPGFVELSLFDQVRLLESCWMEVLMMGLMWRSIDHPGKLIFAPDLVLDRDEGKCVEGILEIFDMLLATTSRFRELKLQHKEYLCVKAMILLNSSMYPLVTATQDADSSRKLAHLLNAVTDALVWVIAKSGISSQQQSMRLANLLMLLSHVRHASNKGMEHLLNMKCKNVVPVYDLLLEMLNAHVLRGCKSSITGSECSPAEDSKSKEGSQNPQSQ
smiles,measurement,setting,value
CC(Cl)(Cl)C(=O)O,Potency,[1],inactive
same,Potency,[2],inactive
same,Potency,[3],inactive
same,Potency,[4],inactive
same,Potency,[5],inactive
same,outcome,[6],inactive
same,Potency,[7],inactive
same,Potency,[8],inactive
same,Potency,[9],inactive
same,Potency,[10],inactive
same,Potency,[11],inactive
same,Potency,[12],inactive
same,Potency,[13],inactive
same,Potency,[14],inactive
same,Potency,[15],inactive
O=c1[nH]c(=O)n(Cl)c(=O)n1Cl,outcome,[16],inactive
same,Potency,[2],inactive
same,Potency,[3],inactive
same,Potency,[4],inactive
same,Potency,[5],inactive
same,outcome,[17],inactive
same,Potency,[8],inactive
same,Potency,[9],inactive
same,Potency,[10],inactive
same,Potency,[14],inactive
same,Potency,[15],inactive
O=C(O)CCl,Potency,[2],inactive
same,Potency,[3],inactive
same,Potency,[4],inactive
same,Potency,[5],inactive
same,outcome,[17],inactive
same,Potency,[18],inactive
same,outcome,[6],inactive
same,Potency,[7],inactive
same,Potency,[8],inactive
same,Potency,[9],inactive
same,Potency,[10],inactive
same,Potency,[12],inactive
same,Potency,[13],inactive
same,Potency,[14],inactive
same,Potency,[15],inactive
CCC(=O)C(CC(C)N(C)C)(c1ccccc1)c1ccccc1 (stereo not drawn),Potency,[19],inactive
same,Potency,[1],inactive
same,PLD induction,[16],2.52% [at 3.15 µM] (inactive)
same,Potency,[2],inactive
same,Potency,[5],27.4 µM (active)
same,outcome,[6],inactive
same,Potency,[7],inactive
same,Potency,[8],inactive
same,Potency,[9],54.7 µM (active)
same,outcome,[20],inactive
same,Potency,[10],inactive
same,Potency,[11],inactive
same,Potency,[12],inactive
same,Potency,[13],inactive
same,Potency,[14],inactive
same,Potency,[15],inactive
CNC,Potency,[2],inactive
same,Potency,[3],inactive
same,Potency,[4],inactive
same,Potency,[5],inactive
same,Potency,[8],inactive
same,Potency,[9],inactive
same,Potency,[10],inactive
same,Potency,[14],inactive
same,Potency,[15],inactive
CCCCCCCCn1cc[n+](C)c1,Potency,[2],inactive
same,Potency,[3],inactive
same,Potency,[4],inactive
same,Potency,[5],inactive
same,outcome,[17],inactive
same,Potency,[18],215 nM (active) and 174 nM (active)
same,Potency,[8],4.85 µM (active) [middle of 4 runs]
same,Potency,[10],inactive
same,Potency,[12],inactive
same,Potency,[13],inactive
same,Potency,[15],inactive
O=[N+]([O-])O,Potency,[2],inactive
same,Potency,[3],inactive
same,Potency,[4],inactive
same,Potency,[5],inactive
same,outcome,[17],inactive
same,Potency,[8],inactive
same,Potency,[9],inactive
same,Potency,[10],inactive
same,Potency,[12],inactive
same,Potency,[13],inactive
same,Potency,[14],inactive
same,Potency,[15],inactive
Cc1cc(Cl)ccc1N,Potency,[2],inactive
same,Potency,[3],inactive
same,Potency,[4],inactive
same,Potency,[5],inactive
same,Potency,[8],inactive
same,Potency,[9],inactive
same,Potency,[10],inactive
same,Potency,[12],inactive
same,Potency,[13],inactive
same,Potency,[14],inactive
same,Potency,[15],inactive
CCCCn1cc[n+](C)c1,Potency,[2],inactive
same,Potency,[3],inactive
same,Potency,[4],inactive
same,Potency,[5],inactive
same,Potency,[8],inactive
same,Potency,[9],inactive
same,Potency,[10],inactive
same,Potency,[14],inactive
CCCCCCCCCCn1cc[n+](C)c1,Potency,[2],inactive
same,Potency,[3],inactive
same,Potency,[4],inactive
same,Potency,[5],inactive
same,outcome,[17],inactive
same,Potency,[9],inactive and 2.73 µM (active)
same,Potency,[10],inactive
same,Potency,[15],inactive
COc1ccc(N)cc1,Potency,[2],inactive
same,Potency,[3],inactive
same,Potency,[4],inactive
same,Potency,[5],inactive
same,Potency,[18],inactive
same,Potency,[8],inactive
same,Potency,[9],inactive
same,Potency,[10],inactive
same,Potency,[12],inactive
same,Potency,[13],inactive
same,Potency,[14],inactive
same,Potency,[15],inactive
CCCCn1cc[n+](C)c1C,Potency,[2],inactive
same,Potency,[3],inactive
same,Potency,[4],inactive
same,Potency,[5],inactive
same,Potency,[8],inactive
same,Potency,[9],inactive
same,Potency,[10],inactive
same,Potency,[14],inactive
same,Potency,[15],inactive
CC[n+]1ccccc1,Potency,[2],inactive
same,Potency,[3],inactive
same,Potency,[4],inactive
same,Potency,[5],inactive
same,outcome,[17],inactive
same,Potency,[8],inactive and 24.1 µM (active)
same,Potency,[9],inactive and 60.6 µM (active)
same,Potency,[10],inactive
same,Potency,[12],inactive
same,Potency,[13],inactive
same,Potency,[14],inactive and 42.9 µM (active)
same,Potency,[15],inactive
CCCC[N+]1(C)CCCC1,Potency,[2],inactive
same,Potency,[3],inactive
same,Potency,[4],inactive
same,Potency,[5],inactive
same,Potency,[8],inactive
same,Potency,[9],inactive
same,Potency,[10],inactive
same,Potency,[14],inactive
same,Potency,[15],inactive
N#CS,Potency,[2],inactive
same,Potency,[3],inactive
same,Potency,[4],inactive
same,Potency,[5],inactive
same,outcome,[17],inactive
same,Potency,[8],inactive
same,Potency,[9],inactive
same,Potency,[10],inactive
same,Potency,[14],inactive
same,Potency,[15],inactive
O=C(O)CC(O)(CC(=O)O)C(=O)O,Potency,[2],inactive
same,Potency,[3],inactive
same,Potency,[4],inactive
same,Potency,[5],inactive
same,Potency,[18],inactive
same,Potency,[8],inactive
same,Potency,[9],inactive
same,Potency,[10],inactive
same,Potency,[14],inactive
same,Potency,[15],inactive and 87.8 nM (active)
CCCCCC[n+]1ccccc1,Potency,[2],inactive
same,Potency,[3],inactive
same,Potency,[4],inactive
same,Potency,[5],inactive
same,Potency,[18],13.8 µM (active) and 17.3 µM (active) and inactive
same,Potency,[8],inactive
same,Potency,[9],inactive
same,Potency,[10],inactive
same,Potency,[14],inactive
same,Potency,[15],inactive
